# High-throughput results: PubChem, National Center for Advancing Translational Sciences (NCATS)
# Sampled rows, rich in hits. Any-hit rate of the full collection: about 19%.
# AMA1-RON2 inh = qHTS for Inhibitors of AMA1-RON; Towards Development of Antimalarial Drug Lead: Primary Screen | Plasmodium falciparum AMA1 (3D7) - RON2 peptide interaction | AlphaScreen AMA1-biotinylated RON2 peptide binding | Potency, µM (titrated, usually from 58.2 µM), for the others: top-dose activity change, negative = inhibition, actives largely listed as inhibitors | 360,000 tested, 0.2% active | AID 720542, 2013;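 also: potency is read from the fitted curve at half-maximal effect; 0% = vehicle wells and -100% = peptide control; nearly all actives have a fitted effect of over 45% in size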
#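 AMA1 (3D7) with his tag at 25 nM final met compounds first, then biotinylated RON2 peptide at 25 nM; detection used donor plus acceptor beads, 10 µg/mL apiece, read by AlphaScreen after 30 min at room temperature.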
# Pf growth 96h = Primary qHTS for delayed death inhibitors of the malarial parasite plastid, 96 hour incubation; P. falciparum luciferase reporter growth, 96 h; Potency, µM (titrated, usually from 28.7 µM), inactives show at the top dose activity change, negative = inhibition, most hits filed as inhibitors; 320,000 tested, 6.9% active; also: potency is read from the fitted curve at half-maximal effect; % is scaled to controls: 0 for no effect and ±100 for the full control effect
#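 Two parasite generations (96 h, 37 C, 5% CO2) of compound exposure in infected erythrocytes (0.05% parasitemia, 2% hematocrit). Luciferase-reporter P. falciparum; decreased luminescence indicates inhibited growth, aimed at apicoplast-acting delayed death.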
# Pf growth 48h = Primary qHTS for delayed death inhibitors of the malarial parasite plastid, 48 hour incubation | 310,000 tested, 5.9% active | Potency, µM (titrated, usually from 28.7 µM), for inactives: at the top dose activity change, negative = inhibition, usual class: inhibitors | P. falciparum luciferase growth in erythrocytes, 48 h | AID 504832, 2011; also: potency is read from the fitted curve at half-maximal effect; % is scaled to controls: 0 for no effect and ±100 for the full control effect
#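 Parasite viability was followed by luminescence of a genomically integrated firefly luciferase. Cultures held 0.1% parasitemia at 2% hematocrit (final), incubated under 5% CO2 at 37 C.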
# Shiga inhibitor = A qHTS for Small Molecule Inhibitors of Shiga Toxin | Vero cells, Shiga toxin protein synthesis inhibition reporter | inhibition, % at 38.7 µM | 290,000 tested, 9.2% active; in the data active = inhibition mostly above about 28%, no sharp cut-off; inactive = mostly below about 43%; also: 0% is about no effect
# SARS PLpro yeast = qHTS of Yeast-based Assay for SARS-CoV PLP. Potency, µM (titrated, usually from 32.9 µM), without a hit: top-dose activity, positive = growth rescue, hits mostly activators. S. cerevisiae expressing SARS-CoV PLpro, growth rescue. 330,000 tested, 0.19% active. AID 485353, 2010; calls by dose curve; also: potency is read from the fitted curve at half-maximal effect; 0% is about no effect; nearly all actives have a fitted effect of over 55% in size
# Cycloheximide cs = Cycloheximide Counterscreen for Small Molecule Inhibitors of Shiga Toxin; 300,000 tested, 12% active; AID 2314, 2010; cell reporter, cycloheximide protein synthesis inhibition counterscreen; max response, %; in the data active = max response mostly above about 13%, no sharp cut-off; inactive = mostly below about 14%; also: read at 38.3 µM for the half of the compounds with a filed dose; 0% is about no effect
# Starred values were filed as active, the others as inactive; ? = inconclusive; nt = no result given; + = active, no number; [ ] = another dose, or the depositor's remark. Unless noted, calls follow the shape of the dose curve; as a rule, active = well fitted curve in the direction sought with a large enough effect; inconclusive = small, poorly fitted or top-dose-only effect, or another doubt; inactive = no such curve, though single readings can be large; an effect the other way counts as inactive or inconclusive.
SMILES,AMA1-RON2 inh,Pf growth 96h,Pf growth 48h,Shiga inhibitor,SARS PLpro yeast,Cycloheximide cs
COc1ccc(-c2cc(C(=O)OCC(=O)N(C)C)c3ccccc3n2)cc1,-1%,0%,17%,30,-13%,26*
Cc1ccccc1S(=O)(=O)Cc1ccc(C(=O)NCCCN2CCCC2)o1,-3%,?,19%,-7,-2%,-4
COc1cccc(CCc2nc3ccccc3c(=O)n2N)c1,-3%,nt,nt,nt,nt,nt
COC(=O)C1CCN(C(=O)C2CCN(C(=O)[C@@H](NS(=O)(=O)c3ccc(C)cc3)C(C)C)CC2)CC1,0%,?,?,4,6%,-1
O=C(Cc1ccc(Br)cc1)N1CCc2ccccc2C1,10%,-5%,51%,nt,-2%,39*
C/C(=C\c1ccco1)CN1CCN(Cc2ccc(C)o2)C(CCO)C1 (centres undefined),-1%,25%,-9%,-13,0%,-3
COc1ccccc1-n1nnnc1SCC(=O)Nc1ccc(C)c(N)c1,4%,0%,?,1,1%,1
O=C(CSc1nc2ccccc2[nH]1)c1ccc2c(c1)OCO2,4%,?,-90%,91*,-13%,57*
Cc1ccc(CN2CC(N3CCN(C)CC3)CS2(=O)=O)cc1 (centres undefined),13%,nt,nt,nt,nt,nt
O=C(Cc1cccs1)Nc1nc2ccccc2s1,-4%,100%,2%,111*,2%,30*
O=C(OCC1COc2ccccc2O1)c1ccccc1F (centres undefined),34%,-19%,nt,25,-5%,19*
COc1ccc(CCn2c(=N)c(C(=O)NC3CCCCC3)cc3c(=O)n4ccccc4nc32)cc1,-10%,?,0.93µM*,23,13%,-4
c1cncc(-c2cn(C[C@H]3CC[C@@H]([C@@H]4CC[C@H](Cn5cc(-c6cccnc6)nn5)O4)O3)nn2)c1,-2%,-13%,6%,-3,-4%,-3
COc1ccc(C(=O)N/N=C(\C)CC(=O)Nc2ccc3ccccc3c2)c(OC)c1,0%,?,?,15,-1%,13*
O=C(O)COc1ccc(Br)cc1/C=N\Nc1ccccn1,28%,?,-5%,-9,7%,8
OC(COc1ccc(Cl)cc1)CN1CCC(Cc2ccccc2)CC1 (centres undefined),0%,?,-14%,14,0%,-9
Cc1cc(C)c2cc(CN(Cc3ccco3)C(=S)NCC3CCCO3)c(=O)[nH]c2c1 (centres undefined),-11%,?,2.1µM*,-1,1%,1
Cc1cc(C)c(C#N)c(Nc2cccc(C)c2C)n1,3%,?,-6%,-7,1%,1
Nc1nnc(SCC(=O)OCC(=O)Nc2ccc(Br)cc2)s1,-23%,-7%,12%,-14,15%,-1
Cc1nc(SCc2ccccc2C)n[nH]1,2%,-15%,15%,+,-10%,19*
C=CCn1c(CCCOc2ccc(Cl)cc2Cl)n[nH]c1=S,33%,?,1%,54*,-1%,19*
O=C(Nc1ccc2oc(-c3ccccc3)nc2c1)c1cccnc1,2%,-14%,24%,54*,-12%,39*
NC(=O)C1CCN(c2oc(-c3cccs3)nc2S(=O)(=O)c2ccc(Br)cc2)CC1,-4%,nt,nt,nt,0%,nt
Cc1ccc(NC(=O)C2CCCN(S(=O)(=O)c3cnc[nH]3)C2)cc1F (centres undefined),-3%,?,2%,3,-2%,-2
CCCN(CCC)CCCNC(=O)c1cn(CC)c2ccc(S(=O)(=O)N(C)C3CCCCC3)cc2c1=O,0%,10µM*,9.3µM*,-11,3%,-4
SMILES,AMA1-RON2 inh,Pf growth 96h,Pf growth 48h,Shiga inhibitor,SARS PLpro yeast,Cycloheximide cs
Cc1cccc(NC(=O)CSc2nnc([C@@H](N)Cc3c[nH]c4ccccc34)o2)c1C,64%,1.7µM*,?,1,2%,-2
CCN(CC)c1ccc(/C=N/Nc2nc3ccccc3[nH]2)cc1,12%,2.6µM*,1.9µM*,110*,-87%,37*
COc1cccc(OC)c1OCCCN1CCC(Cc2ccccc2)CC1,-21%,?,?,7,-4%,-2
CC1CCN(C(=O)c2cc3nc(-c4ccccc4)cc(-c4ccccc4)n3n2)CC1,40%,6.6µM*,nt,4,-26%,-1
c1ccc(Nc2ccc(-n3ccnc3)nn2)cc1,-7%,20%,?,31,-1%,12
Cc1ccc(-n2nnnc2-c2cccs2)cc1[N+](=O)[O-],-7%,nt,nt,nt,nt,nt
C/C(CC(=O)NC1CCCCC1)=N\NC(=O)c1ccccc1C,47%,?,28%,63*,0%,14
CCN(CC)CCOC(=O)c1ccc(NC(=O)CCCN2C(=O)S/C(=C/c3ccc(OC)cc3)C2=S)cc1,?,-9%,2.6µM*,-18,-7%,-9
c1ccc(N2CCN(c3nc4cc5c(cc4s3)OCO5)CC2)cc1,1%,14%,239%,33*,-1%,53*
O=C(Nc1nc2c(Br)cc(Br)cc2c(=O)s1)C1CCC1,26%,25%,2.3µM*,-10,2%,2
Cc1ccc(NC2=Nc3ccccc3CC2)cc1,-8%,7%,-39%,32,27%,11*
Cc1ccc(C(=O)C2CN(C)CC2C(=O)c2ccc(C)cc2)cc1 (centres undefined),-15%,29%,-3%,39*,-6%,23*
COc1cccc(/C=C2\SC(=S)N(C(C)C(=O)NC3C=CS(=O)(=O)C3)C2=O)c1 (centres undefined),61%,24%,30%,12,-3%,23
Cc1ccc2oc(-c3ccccc3)nc2c1,16%,nt,130%,70*,-2%,45*
Cc1ncc([N+](=O)[O-])n1CCN1C(=O)c2ccccc2C1=O,-8%,?,0%,-8,-1%,-2
